The record followed here is ChEMBL document CHEMBL3988442, “University of Dundee, Small-Polar-MMV Screening Library” (2021).

Experiment [1] deals with T1, Aspartate--tRNA(Asp/Asn) ligase (Mycobacterium tuberculosis (strain ATCC 25618 / H37Rv)) (UniProt P9WFW3).
T1 sequence (whole entry): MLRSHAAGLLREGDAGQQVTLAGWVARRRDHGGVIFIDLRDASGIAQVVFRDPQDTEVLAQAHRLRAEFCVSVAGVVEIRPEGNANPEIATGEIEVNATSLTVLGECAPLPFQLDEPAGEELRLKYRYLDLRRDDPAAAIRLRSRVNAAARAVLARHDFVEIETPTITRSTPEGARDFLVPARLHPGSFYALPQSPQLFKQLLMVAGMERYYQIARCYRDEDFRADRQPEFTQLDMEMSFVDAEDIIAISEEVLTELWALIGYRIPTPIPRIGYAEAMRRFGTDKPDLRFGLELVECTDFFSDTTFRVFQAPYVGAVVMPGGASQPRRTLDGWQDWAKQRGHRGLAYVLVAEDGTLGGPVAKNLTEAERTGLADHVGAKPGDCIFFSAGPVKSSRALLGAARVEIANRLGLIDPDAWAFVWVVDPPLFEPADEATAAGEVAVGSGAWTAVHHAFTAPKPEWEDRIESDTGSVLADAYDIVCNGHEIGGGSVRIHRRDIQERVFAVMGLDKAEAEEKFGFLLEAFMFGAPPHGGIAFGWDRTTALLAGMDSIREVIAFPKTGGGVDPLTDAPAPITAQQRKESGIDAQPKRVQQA
Nature of the experiment: Assay for Asp RNA synthetase-1 from Mycobacterium tuberculosis. It counts as functional. Also noted: scale not given: direction of the effect not stated beside the values. As to conditions: 30 µM.

The target of experiment [2] is Shiga toxin 2 (Escherichia coli O157:H7) (UniProt P09385+P09386). Nature of the experiment: E. coli 0.157:H7 Shiga Toxin SOP - stx2 screening assay. It counts as functional. Set-up: scale not given: direction of the effect not stated beside the values. As to conditions: 30 µM.

As to `COc1ccc(CC(=O)N(C)Cc2nnc3ccccn23)cc1`, the results for the Percent Effect in experiment [1] and in experiment [2] were 2.36% and 2.4%, respectively.
As to `CCc1c(C)sc(NC(=O)CN2CCN(CC)CC2)c1C(=O)OC`, the Percent Effect in experiment [1] was -1.36%; in experiment [2] it was -31.3%.
The corresponding values for `Cc1nccn1-c1cc(CNC(=O)c2ccccn2)ccn1` are 8.28% and -3.43%.
The corresponding values for `COc1ccc(Cl)cc1C(=O)N1CCOC2(CNCCOC2)C1` (centres undefined) are -0.926% and 11.2%.
In the case of `c1ccc(-c2nc(CN3CCCC(Cn4cncn4)C3)co2)cc1` (centres undefined), the Percent Effect is 0.247% in experiment [1] and -67.5% in experiment [2].
The like results for `COc1c(CNC2CCSc3ccc(F)cc32)c(C)nn1C` (centres undefined) were, in that order, 0.879% and -10.4%.
In the case of `Cn1cc(CN2CCn3cc(CNC(=O)c4cccn4C)nc3C2)cn1`, the Percent Effect is 2.49% in experiment [1] and -19.5% in experiment [2].
Consider `CCN1C(=O)CCC12CCCN(Cc1nccs1)CC2` (centres undefined), for which the Percent Effect in experiment [1] was found to be 2.52%; in experiment [2], 1.68%.
The corresponding values for `CC(=O)c1cc(CC(=O)NCc2c(F)cccc2F)cs1` are -0.993% and 4.94%.
In the case of `Cc1noc2ncc(C(=O)N(CC3CCOC3)C3CC3)cc12` (centres undefined), the figures for the Percent Effect in experiment [1] and in experiment [2] were 2.12% and 24.4%, respectively.
`Cc1csc([C@@H]2C[C@@H]3CCN(C(=O)c4cc(C)on4)C[C@H]3O2)n1`: the Percent Effect was 0.801% in experiment [1] and -17.6% in experiment [2].
The corresponding values for `CC(C)C(C)NC(=O)Nc1ccccc1CN1CCOCC1` (centres undefined) are 3.91% and 9.92%.
As to `CC(C)(C)C(=O)NCCn1ccc(-c2ccncc2)n1`, the results for the Percent Effect in experiment [1] and in experiment [2] were -3.08% and -20%, respectively.
As to `COC(=O)c1cccc(NS(=O)(=O)c2cnc(NC(C)=O)s2)c1`, the Percent Effect in experiment [1] was -3.37%; in experiment [2], -26.3%.
Regarding `N#CC1CCCN(c2nc(-c3ccccc3)nc3c2CCNCC3)C1` (centres undefined), the Percent Effect is 0.524% in experiment [1] and -18.1% in experiment [2].
In the case of `Cc1nc(CN(C)C2CCN(CC(=O)N3CCOCC3)C2)no1` (centres undefined), the figures for the Percent Effect in experiment [1] and in experiment [2] were 5.36% and 11.2%, respectively.
The like results for `Cc1nc2n(n1)CC(NCc1cc(Cl)c3c(c1)OCCCO3)CC2` (centres undefined) were, in that order, 6.55% and 22.8%.
The like results for `Cc1cccc(-c2ccc(C(=O)NCC3CCOC3)c(=O)[nH]2)c1` (centres undefined) were, in that order, 7.65% and 15.2%.
On to `Cc1cnccc1CN1CC[C@@](C)(O)[C@H](Oc2ccccc2)C1`, for which the Percent Effect is -5.05% in experiment [1] and -31% in experiment [2].
As to `CC(Cn1cccn1)NC(=O)NCCc1cnn(C)c1` (centres undefined), the Percent Effect is -2.54% in experiment [1] and -3.5% in experiment [2].
The like results for `CCN(C(=O)Nc1cccnc1OC)C1CC1` were, in that order, -1.21% and -24.9%.
The corresponding values for `N#Cc1ccc(S(=O)(=O)NC(=O)C2CC2)c(C(F)(F)F)c1` are 4.77% and 9.71%.
On to `Cc1nc(O)c2nnn(C[C@H]3CCCN3C(=O)c3cccc(F)c3)c2n1`, for which the Percent Effect was 2.16% in experiment [1] and -4.92% in experiment [2].
The like results for `CN1C[C@H]2CCN(C(=O)NC3CCCC3)CC[C@H]2S1(=O)=O` were, in that order, 2.12% and -19.5%.
The corresponding values for `CCNc1cc2c(nn1)CCN(C(=O)c1cccc3c1OCCO3)C2` are 7.68% and -25.7%.
`O=C(Cc1ccc2c(c1)CCCC2)NCCc1ccccn1`: the Percent Effect in experiment [1] turned out to be 2.5%; in experiment [2] it was 29.1%.
Regarding `COc1ccc(C2CCCN2C(=O)c2cc3c([nH]c2=O)CCC3)cc1` (centres undefined), the Percent Effect in experiment [1] is 3.11%; in experiment [2] it was -10%.
The like results for `CCN1CCN(c2ccc(F)cc2C(C)NCc2ccncc2)CC1` (centres undefined) were, in that order, -0.494% and 14.3%.
The corresponding values for `Cc1cc(CN(C)C2CCCN(Cc3noc(C4CC4)n3)C2)no1` (centres undefined) are 1.66% and 28%.
As to `CCCc1ncc(C(=O)N2CCOC(c3nc(C)n[nH]3)C2)s1` (centres undefined), the Percent Effect in experiment [1] was found to be 0.888%; in experiment [2] it was 2.31%.
The like results for `O=C(NCCC1=CCCCC1)C1CCCN(c2ccc3nncn3n2)C1` (centres undefined) were, in that order, -1.84% and -5.94%.
The corresponding values for `O=C(c1cccnc1N1CCOCC1)N1CCCC1Cn1cccn1` (centres undefined) are -2.94% and 31.6%.
For `Cn1cc(Cl)cc1C(=O)N1CCCN(Cc2cccs2)CC1`, the values for the Percent Effect in experiment [1] and in experiment [2] were -5.24% and 19.8%, respectively.
The like results for `CN(CC1COc2ccccc2O1)C(=O)NCCCn1ccnc1` (centres undefined) were, in that order, -0.767% and 11.4%.
The corresponding values for `O=C(C1SCCc2sccc21)N1CCC(O)CC1` (centres undefined) are 5.25% and -25.1%.
The corresponding values for `CCc1nnc2n1CCN(Cc1ccc(C(=O)N3CCCC3)cc1)C2` are -3.93% and -0.0173%.
Consider `COc1cccc(CN2CCCC3(CCN(C(=O)c4ccco4)C3)C2)c1` (centres undefined), for which the results for the Percent Effect in experiment [1] and in experiment [2] were 0.0455% and -1.7%, respectively.
Consider `Nc1nccc(NCc2cc3n(n2)CCCN(C2CCCCC2)C3)n1`, for which the figures for the Percent Effect in experiment [1] and in experiment [2] were -6% and -9.53%, respectively.
Consider `CS(=O)(=O)N1CC[C@H]2O[C@H](C(=O)NCCc3ccncc3)CC[C@H]21`, for which the Percent Effect in experiment [1] was 7.02%; in experiment [2] it was -26%.
For `Cn1nccc1-c1ccc2nc(C3CCN(CCO)CC3)nn2c1`, the values for the Percent Effect in experiment [1] and in experiment [2] were -1.83% and -15.6%, respectively.
On to `COc1ccsc1C(=O)N1CCCC(n2nc(C)nc2C)C1` (centres undefined), for which the Percent Effect in experiment [1] came out at 0.571%; in experiment [2] it was 6.02%.
The corresponding values for `CN1CCOC(CNCc2coc(-c3cccs3)n2)C1` (centres undefined) are 3.28% and -17.6%.
The corresponding values for `COc1ccc(C(N)c2cccc(S(C)(=O)=O)c2)cc1` (centres undefined) are -2.54% and -7.65%.
The corresponding values for `CCc1nc(C)c(C(=O)NCCNc2ncccn2)s1` are 0.562% and 30.3%.
Take `Cc1ccn(-c2ccccc2NCc2cccnc2C)n1`: the Percent Effect in experiment [1] was -3.62%; in experiment [2], 0.821%.
The corresponding values for `Cc1cccc(CS(=O)(=O)NCC(O)Cc2ccccc2)c1` (centres undefined) are -8.39% and 0.958%.
The like results for `CCCS(=O)(=O)NCc1cccnc1OCC` were, in that order, -1.52% and -6.28%.
